High-throughput results: PubChem BioAssay, National Center for Advancing Translational Sciences (NCATS)
Sfp inh – qHTS Assay for Inhibitors of Bacillus subtilis Sfp phosphopantetheinyl transferase (PPTase); 4'-phosphopantetheinyl transferase ffp (Bacillus subtilis), Q9F4F7; Biochemical Sfp PPTase activity, qHTS; Potency, µM, for inactives: largest response in the series, negative = inhibition, hits mostly inhibitors; actives 3.5% (n = 310,000); AID 1490, 2009;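 further: the enzyme is Sfp with the accession as filed and its product quenches rhodamine fluorescence; 0% = enzyme reaction without inhibitor and -100% = no enzyme wells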
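After 15 min at room temperature with compound, 15 nM Sfp received 5 uM rhodamine-CoA plus 12.5 uM BHQ-2-ybbR (50 mM Hepes pH 7.6, 10 mM MgCl2). Rate came from the fluorescence difference over 30 min, ex 525/em 598 nm.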
ALDH1A1 block – qHTS Assay for Inhibitors of Aldehyde Dehydrogenase 1 (ALDH1A1). Aldehyde dehydrogenase 1A1 (Homo sapiens), P00352. Purified ALDH1A1, NADH fluorescence, propionaldehyde substrate. Potency, µM (highest dose often 75.3 µM), for inactives: top-dose activity, negative = inhibition, usual class: inhibitors. actives 7.3% (n = 220,000). AID 1030, 2008; active means well fitted inhibition curve with a large enough effect, not every such curve was filed as active; inconclusive means small, poorly fitted or top-dose-only effect, or another doubt; inactive means no such curve, though single readings can be large or run the other way;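 further: plate controls were no enzyme wells and a reference inhibitor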
Gal4-VP16 FLuc – VP16 counterscreen qHTS for inhibitors of ROR gamma transcriptional activity. Drosophila S2 Gal4-VP16 UAS-luciferase, luminescence, 20 h. Potency, µM (doses to about 53.6 µM), for the others: at the highest dose activity, negative = inhibition, hits mostly inhibitors. actives 3.5% (n = 310,000);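 further: Gal4-VP16 expression switched on by copper sulfate through the metallothionein promoter; nearly all actives have a fitted effect of over 50% in size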
RORg inh – qHTS for inhibitors of ROR gamma transcriptional activity; actives 5.4% (n = 310,000); Drosophila S2 Gal4-RORgamma UAS-luciferase reporter, 20 h; Nuclear receptor ROR-gamma (Mus musculus), P51450; Potency, µM (doses to about 53.6 µM), for inactives: top-dose activity change, negative = inhibition, actives largely listed as inhibitors; further: nearly all actives have a fitted effect of over 60% in size
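Read-out: Photinus luciferase luminescence; inhibitors lower reporter signal. Insect Schneider cells with Gal4-ROR gamma fusion under metallothionein promoter, UAS reporter; 700 uM final copper sulfate induction, 20 hr, ambient temperature.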
PLK1 PBD block – qHTS for Inhibitors of PLK1-PDB (polo-like kinase 1 - polo-box domain): Primary Screen | Plk1 PBD binding of FITC phosphopeptide, fluorescence polarization | Potency, µM, without a hit: max response, negative = inhibition, most hits filed as inhibitors | actives 2.8% (n = 360,000); further: series mostly up to about 57 µM; nearly all actives have a fitted effect of over 65% in size
Target sequence (P53350 whole entry, looked up, the tested form may be a part): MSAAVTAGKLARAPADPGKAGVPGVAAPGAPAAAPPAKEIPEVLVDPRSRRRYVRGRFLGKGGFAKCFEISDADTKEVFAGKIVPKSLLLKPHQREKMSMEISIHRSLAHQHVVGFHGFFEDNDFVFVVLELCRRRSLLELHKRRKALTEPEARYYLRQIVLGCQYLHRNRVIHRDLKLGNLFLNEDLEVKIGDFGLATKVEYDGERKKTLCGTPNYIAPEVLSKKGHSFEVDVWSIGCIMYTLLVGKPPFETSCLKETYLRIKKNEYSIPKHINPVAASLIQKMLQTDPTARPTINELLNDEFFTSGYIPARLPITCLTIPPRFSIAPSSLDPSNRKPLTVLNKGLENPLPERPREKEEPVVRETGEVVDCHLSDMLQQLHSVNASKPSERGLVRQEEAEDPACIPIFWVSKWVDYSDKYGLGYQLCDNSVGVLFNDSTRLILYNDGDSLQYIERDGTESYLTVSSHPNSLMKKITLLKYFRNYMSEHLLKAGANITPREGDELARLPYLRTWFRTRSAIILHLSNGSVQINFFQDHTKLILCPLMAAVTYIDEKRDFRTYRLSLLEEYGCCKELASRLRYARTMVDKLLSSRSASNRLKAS
An asterisk follows results filed as active; ? = inconclusive; . = no result given; [ ] = dose if it differs, or a comment. The list is not random: actives were taken first. Their share in the collection is about 12%. Unless noted, the call rests on the fitted dose curve; in most records, active means well fitted curve in the direction sought with a large enough effect; inconclusive means small, poorly fitted or top-dose-only effect, or another doubt; inactive means no such curve, though single readings can be large; an effect the other way counts as inactive or inconclusive. Unless noted, on the % scale 0 is the no-effect control and ±100 the full control effect; potency means the concentration at half of the fitted maximal effect.

SMILES	Sfp inh	ALDH1A1 block	Gal4-VP16 FLuc	RORg inh	PLK1 PBD block
CN(CC(=O)Nc1ccc(SC(F)F)cc1)C1CCCCC1	0%	?	0%	22%	-12%
O=C(O)C1CCN(c2nc(-c3ccccc3)nc3c2oc2ccccc23)CC1	7%	?	-3%	-3%	-8%
COc1ccc(CCNC(=O)c2ccc(CSc3ccccc3)o2)cc1	-2%	3.5µM*	-4%	40%	-2%
O=C(CS(=O)(=O)Cc1ccccc1)N1CCN(Cc2ccc3c(c2)OCO3)CC1	5%	-1%	2%	30%	27µM*
C[C@H]1CN([C@@H](C)CO)C(=O)c2cc(C3=CCCC3)cnc2O[C@@H]1CN(C)C(=O)c1ccncc1	.	.	.	.	-8%
Cc1ccc(C(=O)NC(=S)NCC2CCCO2)cc1[N+](=O)[O-] (stereo not drawn)	9%	14µM*	?	7.1µM*	-9%
CCOc1ccccc1-n1c(N)c(C(N)=O)sc1=S	-18%	?	-11%	7%	?
CCC(CC)c1nnc(NC(=O)c2ccc3ccccc3n2)s1	10%	-12%	10µM*	3.5µM*	1%
O=c1c2ccccc2[nH]c(=S)n1CCC1=CCCCC1	9%	7%	1.4µM*	1.6µM*	-11%
O=C(N/N=C/c1ccc(Br)o1)c1ccc2c(c1)OCCO2	-12%	-9%	?	11µM*	-4%
CCC(=O)N1CCN(c2ccnc3cc(Cl)ccc23)CC1	8%	.	1%	-7%	-5%
Cc1cc(N2CCC(C(=O)N3CCN(c4cccc(C)c4C)CC3)CC2)n2ncnc2n1	-7%	4µM*	-18%	?	-9%
CC(=O)OC1C=C[C@@H](OC(C)=O)C1 (stereo partly drawn)	-14%	.	-8%	2%	.
COc1ccc(OC)c(NC(=O)CSc2ccc3ccccc3c2)c1	-8%	11µM*	-4%	32%	-9%
CC1CCCCN1S(=O)(=O)c1ccc(C(=O)Nc2nnc(C3CC3)o2)cc1 (stereo not drawn)	18%	.	0.32µM*	0.13µM*	0%
Cc1ccc(NC(=S)NNC(=O)Cn2nc(C(F)F)cc2C(F)F)cc1	33%	?	-25%	2.2µM*	1%
CCOC(=O)c1c(C)[nH]c(C)c1C(=O)COC(=O)CNC(=O)c1ccc(OCC)cc1	19%	15%	6%	-19%	30µM*
CCCCn1nnnc1C1(C)CCC(=O)N1Cc1ccc(C)cc1 (stereo not drawn)	.	.	.	.	-8%
CC(=O)c1ccc(C(=O)Nc2nnc(-c3ccc(Cl)cc3)o2)cc1	15%	.	2.5µM*	-35%	-14%
CCOC(=O)OCC1C=C[C@H](c2cc(-c3ccccc3)ccc2O)C(c2ccc(C(C)=O)cc2)O1 (stereo partly drawn)	13%	6%[13.5 µM]	-2%[10 µM]	23%[10 µM]	.
CN(C)C(=O)c1ccc(NC(=O)c2cncc(Br)c2)cc1	35%	6%	?	43%	1%
COCC(=O)N1CCC[C@@]2(CCN(C(=O)Nc3ccc(OC)cc3)C2)C1	20%	1%	13%	0%	.
Nc1ncnc2[nH]c(=O)[nH]c12	11%	-1%	4%	-9%	.
CC1(C(=O)NCc2cccc3ccccc23)CCN1C(=O)C1(c2ccccc2)CCCC1 (stereo not drawn)	.	.	.	.	0%
S=c1[nH]ncn1/N=C/c1ccccn1	16µM*	?	1%	-22%	-8%
SMILES	Sfp inh	ALDH1A1 block	Gal4-VP16 FLuc	RORg inh	PLK1 PBD block
NC(=O)C1(Nc2ccc(Cl)cc2)CCCC1	.	.	.	.	-12%
C=CCN1C(=O)/C(=C/C=C2/N(CC)c3ccc(S(=O)(=O)N(C)C)cc3N2CC)SC1=S	?	2.8µM*	-4%	?	71%
COc1ccc(CNC(=O)C2=C(C)C(=O)OC23CCC(C)CC3)cc1 (stereo not drawn)	-16%	5.6µM*	-8%	28%	-7%
O=C(NC(=S)Nc1ccc2c(c1)C(=O)c1ccccc1C2=O)c1ccc(F)cc1	-27%	11µM*	?	?	.
Cc1csc(NC(=O)c2cc(C)nc3ccccc23)n1	2%	-8%	-13%	11µM*	-13%
C[C@H]1CN(CCc2ccccc2)C(=O)[C@@H]1CC(=O)Nc1ccc(Br)cc1	.	.	.	.	-3%
COc1cccc(-c2ccc(NC(=O)C3CCCN(Cc4cnn(C)c4)C3)cc2)c1 (stereo not drawn)	0%	.	4%	-9%	-2%
Cc1ccc(S(=O)(=O)N/N=C\c2ccc(Cl)c([N+](=O)[O-])c2)cc1	20%	0.5µM*	-3%[0.365 µM]	-15%	-17%
Cc1ccc(C)c(NC(=S)NC2CC3CCCC(C2)N3CC(C)C)c1 (stereo not drawn)	10%	11%	?	14µM*	-10%
NC(=O)C1CCN(CC(=O)Nc2ccccc2Sc2ccc(Cl)cc2)CC1	-4%	-61%	-2%	31%	-1%
CCCn1c(/C=C/c2cc[n+](C)cc2)nc2ccccc21	7%	.	11%	-23%	-23%
Cc1nn2c(=S)[nH]nc2[nH]c1=O	13µM*	?	1%	-1%	?
Cc1ncc(CN2CCCC(C(=O)Nc3ccc(-c4ccco4)cc3)C2)cn1 (stereo not drawn)	32µM*	.	3%	-6%	-13%
COc1cc(NCCC(=O)c2cccs2)c(OC)cc1Cl	-9%	1.4µM*	-21%	-18%	-13%
O=c1cc(N2CCCCC2)c(-c2ccccc2)nn1Cc1ccc(Cl)cc1	?	0%	-23%	?	-3%
CC1(C)Cc2c(C#N)c(N3CCN(C(=O)c4ccco4)CC3)nc(-c3ccco3)c2CS1	20µM*	2%	2%	?	-24%
CCOC(=O)c1c(C)[nH]c(C(=O)CN2CCN(CC)CC2)c1C	79µM*	.	1%	-8%	4%
S=c1[nH]nc(-c2cc(-c3ccccc3)n[nH]2)n1/N=C/c1ccccc1	-11%	.	-19%	-38%	-21%
CCOc1ccc(NC(=O)CSc2nnc(Cc3cccn3C)n2-c2ccc(OC)cc2)cc1	0%	4µM*	0%	22%	-12%
CCN(CC)S(=O)(=O)c1ccc(OC)c(NC(=O)c2ccc([N+](=O)[O-])cc2)c1	8%	?	-6%	-1%	?
CS(=O)(=O)c1ccc(C(=O)OCC(=O)NC23CC4CC(CC(C4)C2)C3)cc1[N+](=O)[O-]	0%	-2%	?	11µM*	-29%
S=c1nc(-c2ccccc2)n(Cc2cccnc2)c2c1CCCC2	-3%	.	7%	4%	-9%
COc1ccc(C(=O)Nc2ccc(NC(C)=O)cc2)cc1S(=O)(=O)N1CCCCC1C (stereo not drawn)	.	.	.	.	3%
NC(=S)Nc1ccc(Cl)c(Cl)c1	12%	.	0%	-18%	-3%
CC(=O)NCCNc1nc(-c2ccc(N(C)C)cc2)nc2ccccc12	-2%	?	-10%	-20%	.
Cc1cccc(CN2CCCC(C(=O)c3ccc4c5c(cccc35)CC4)C2)n1 (stereo not drawn)	13%	?	13µM*	4µM*	-3%
